Experimental data reported in PubChem BioAssay (NCI).
The panel holds about 83,000 compounds, 20% with a hit somewhere; the sample as a whole holds those more often.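 Single-concentration screen, 48 h exposure, 96-well plates. Endpoint: percent growth. Below 10 = active.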 A number with no mark means an inactive call. Calls of active or inactive are those of the source.

What was measured:
Assay in all cases: NCI-60 one-dose screen, 48 h (100 = growth as untreated, 0 = no growth, -100 = all killed)
Conditions in all cases: 10 µM unless noted
NCI-H23 lung = tested on: NCI-H23 lung
NCI-H226 lung = tested on: NCI-H226 lung
NCI-H322M lung = tested on: NCI-H322M lung
HOP-62 NSCLC = tested on: HOP-62 NSCLC
NCI-H460 lung = tested on: NCI-H460 lung
HOP-92 NSCLC = tested on: HOP-92 NSCLC
NCI-H522 lung = tested on: NCI-H522 lung
A549/ATCC NSCLC = tested on: A549/ATCC NSCLC
786-0 renal = tested on: 786-0 renal
COLO 205 colon = tested on: COLO 205 colon
K-562 leukemia = tested on: K-562 leukemia
MALME-3M melanoma = tested on: MALME-3M melanoma
MDA-MB-231 breast = tested on: MDA-MB-231 breast
RXF 393 renal = tested on: RXF 393 renal
SF-295 CNS = tested on: SF-295 CNS
SF-539 CNS = tested on: SF-539 CNS
UACC-257 melanoma = tested on: UACC-257 melanoma
M14 melanoma = tested on: M14 melanoma
DU-145 prostate = tested on: DU-145 prostate
SF-268 CNS = tested on: SF-268 CNS

SMILES	growth (NCI-H23 lung)	growth (NCI-H226 lung)	growth (NCI-H322M lung) [%]	growth (HOP-62 NSCLC)	growth (NCI-H460 lung)	growth (HOP-92 NSCLC)	growth (NCI-H522 lung)	growth (A549/ATCC NSCLC)	growth (786-0 renal)	growth (COLO 205 colon)	growth (K-562 leukemia)	growth (MALME-3M melanoma)	growth (MDA-MB-231 breast)	growth (RXF 393 renal)	growth (SF-295 CNS)	growth (SF-539 CNS)	growth (UACC-257 melanoma)	growth (M14 melanoma)	growth (DU-145 prostate)	growth (SF-268 CNS)
NC(=S)N/N=C1\CCCC(C(F)(F)F)C1 (configuration not stated)	101%	117%	101	107%	109%	96%	94%	100%	98.9%	114%	46.3%	104%	102%	123%	100%	101%	73.2%	95.6%	–	–
N#Cc1ccc(N2Cc3ccccc3OC3=C2C(=O)c2c(O)ccc(O)c2C3=O)cc1	14.2%	10.4%	66.8	16%	46.9%	-66.2% (active)	-75.6% (active)	72.9%	-42.9% (active)	-69.3% (active)	–	-56.4% (active)	-8.93% (active)	-50.5% (active)	–	-17.5% (active)	–	-41.9% (active)	-91.8% (active)	7.68% (active)
CCN(CC)c1ccc(C(=N)c2ccc(N(CC)CC)cc2)cc1	-52.9% (active)	-33.5% (active)	16.2	-82.7% (active)	-44.5% (active)	-30.6% (active)	-62.4% (active)	6.12% (active)	-55.2% (active)	-96.6% (active)	-4.1% (active)	-32.6% (active)	-63.3% (active)	-31.5% (active)	-54.7% (active)	-68.7% (active)	-39.6% (active)	-93.1% (active)	–	–
C=C(C)[C@@H]1C[C@@H]2Cc3cc(F)ccc3N1O2	96.6%	99.1%	104	94.4%	102%	56.1%	91.3%	97.9%	103%	106%	–	83%	99.8%	108%	106%	95.6%	99.1%	95.5%	114%	101%
NC1N=C(SCC(=O)N2CCN(c3cc4c(cc3F)c(=O)c(C(=O)O)cn4C3CC3)CC2)NC(=O)/C1=C/c1ccc(Cl)cc1 (configuration not stated)	103%	106%	107	103%	110%	114%	–	103%	103%	115%	99.2%	108%	104%	110%	94.4%	97.8%	105%	104%	112%	96.2%
O=C(NNC(=S)Nc1ccccc1)c1cc2ccc1CCc1ccc(cc1)CC2	74.8%	78.9%	77.7	64.7%	36.9%	48.8%	76%	59.2%	–	77%	43.4%	74.8%	77.2%	83.7%	49.5%	82.9%	85.8%	56%	77.5%	76.6%
CC(C)(C)OC(=O)NCCc1ccc(N=C=S)cc1	81.4%	99.1%	86.9	70.1%	82.2%	39.4%	–	77.4%	80%	72.4%	57%	54.8%	88.4%	54.9%	55.5%	69.2%	78.9%	75.3%	64.6%	71.9%
N/C(=N\C(N)=N\c1nc2ccccc2s1)c1ccncc1	77.7%	76.1%	96	60.7%	94%	65.2%	–	89.3%	73.9%	64.3%	13.1%	81.5%	55.7%	65.7%	74.1%	68.2%	95.3%	49.5%	91.1%	7.14% (active)
COc1ccc(C(=O)N2NC(=O)/C(=C/c3ccc(F)cc3)N=C2c2ccccc2)cc1	92.2%	96.5%	92	99.3%	104%	93.7%	–	86.4%	78.9%	119%	94.4%	91.4%	88.1%	94.5%	80.4%	97%	99.3%	87.2%	113%	105%
